These results are taken from ChEMBL document CHEMBL1157539, “Thousands of chemical starting points for antimalarial lead identification” (Nature, 2010).

Structures are written as SMILES.

Common to all, as to type: functional
In experiment [1] the test system is Plasmodium falciparum. Description: GSK_TCMDC: Inhibition of Plasmodium falciparum 3D7 in whole red blood cells, using parasite LDH activity as an index of growth. Test compounds present at 2uM.
The subject of experiment [2] is Plasmodium falciparum. Description: GSK_TCMDC: Inhibition of Plasmodium falciparum Dd2 in whole red blood cells, using parasite LDH activity as an index of growth. Test compounds present at 2uM.
The next experiment relates to HepG2. Description: GSK_TCMDC: Percent inhibition of human HepG2 cell line. Test compounds present at 10uM.

Consider `CC(C)(C)c1ccc(-c2csc(NC(=O)CC(c3ccccc3)c3ccccc3)n2)cc1`, for which the results for the Inhibition with Plasmodium falciparum [1], in the experiment with Plasmodium falciparum [2] and in the experiment on HepG2 were 86%, 64% and 3%, respectively.

On to `CC(=O)N(C)C1CCN(Cc2cccc(-c3ccc(-c4nc5cc(C(F)(F)F)ccc5[nH]4)cc3)c2)C1.O=C(O)C(F)(F)F` (stereo not drawn), for which the Inhibition in the experiment on Plasmodium falciparum [1] was 100%; in the experiment on Plasmodium falciparum [2], 94%; with HepG2 it was 31%.

Consider `COC(=O)c1ccc(OCC(C)NCC(O)c2cccc(C(F)(F)F)c2)cc1.O=C(O)/C=C/C(=O)O` (stereo not drawn), for which the values for the Inhibition with Plasmodium falciparum [1], in the experiment on Plasmodium falciparum [2] and in the experiment with HepG2 were 94%, 81% and 6%, respectively.

For the compound `CC(Nc1nncc(-c2cccc(F)c2)n1)c1ccc(F)cc1` (stereo not drawn), the Inhibition in the experiment on Plasmodium falciparum [1] was determined as 95%; in the experiment with Plasmodium falciparum [2], 89%; in the experiment with HepG2, 4%.

Turning to `CNCCNCc1cccc(-c2ccc(-c3nc4cccc(C)c4[nH]3)s2)c1.O=C(O)C(F)(F)F`, the Inhibition in the experiment with Plasmodium falciparum [1] came out at 92%; in the experiment on Plasmodium falciparum [2], 8%; in the experiment on HepG2 it was 10%.

`Cc1cc2c(cc1C(F)(F)F)N(C(=O)Nc1cnc(OCCN(C)C)c(C(F)(F)F)c1)CC2`: the Inhibition in the experiment on Plasmodium falciparum [1] turned out to be 88%; in the experiment on Plasmodium falciparum [2], 25%; in the experiment on HepG2, 28%.

With `CCCC1(NC[C@@H](O)[C@H](Cc2ccccc2)NC(=O)c2cc(NCC)cc(N3CCCCS3(=O)=O)c2)CCCC1.Cl`, the Inhibition with Plasmodium falciparum [1] worked out at 100%; in the experiment on Plasmodium falciparum [2], 97%; with HepG2, 0%.

Regarding `CN(C)CCCN1C(=O)c2[nH]nc(-c3ccc(Cl)cc3O)c2C1c1ccc(Cl)cc1` (stereo not drawn), the figures for the Inhibition in the experiment on Plasmodium falciparum [1], in the experiment on Plasmodium falciparum [2] and in the experiment with HepG2 were 99%, 15% and 57%, respectively.

`Cc1ccc2cc(C3NC(=O)c4ccccc4N3)c(Cl)nc2c1` (stereo not drawn): the Inhibition turned out to be 91% with Plasmodium falciparum [1], 38% in the experiment with Plasmodium falciparum [2] and 0% in the experiment on HepG2.

With `Cc1onc(-c2ccccc2Cl)c1C(=O)Nc1cc(Cl)c(Cl)cc1Cl`, the Inhibition with Plasmodium falciparum [1] was determined as 90%; in the experiment on Plasmodium falciparum [2], 57%; with HepG2, 3%.

Regarding `Cn1nccc1C(=O)NCCNCc1cccc(-c2ccc(-c3nc4ccccc4[nH]3)cc2)c1.O=C(O)C(F)(F)F`, the values for the Inhibition in the experiment with Plasmodium falciparum [1], with Plasmodium falciparum [2] and with HepG2 were 100%, 98% and 19%, respectively.

Consider `COc1ccc2nccc([C@@H](O)CN3CCC(NC(=O)c4cccc(-c5cc(C)no5)c4)CC3)c2c1`, for which the results for the Inhibition in the experiment with Plasmodium falciparum [1], with Plasmodium falciparum [2] and in the experiment with HepG2 were 93%, 89% and 19%, respectively.

Turning to `Cc1cccc2nc(-c3ccc(-c4ccc(C(=O)NCCN5CCCC5)cc4)s3)[nH]c12`, the Inhibition in the experiment with Plasmodium falciparum [1] amounted to 100%; in the experiment with Plasmodium falciparum [2], 13%; in the experiment with HepG2, 20%.

As for `FC(F)(F)c1ccc(CNC2CCN(CC3CCCCC3)CC2)cc1.O=C(O)C(F)(F)F`, the Inhibition amounted to 87% in the experiment with Plasmodium falciparum [1], 5% in the experiment on Plasmodium falciparum [2] and 4% in the experiment with HepG2.

For `NCCCNc1nc(Nc2ccc(C(F)(F)F)cc2F)c2c(=O)[nH]ccc2n1.O=C(O)C(F)(F)F`, the Inhibition in the experiment on Plasmodium falciparum [1] amounted to 95%; in the experiment with Plasmodium falciparum [2], 15%; in the experiment on HepG2 it was 23%.

Turning to `Cl.O=S(=O)(c1ccc(OCc2ccc(Cl)cc2)cc1)c1cc2c(cc1O)CCN(C1CCC1)CC2`, the Inhibition is reported as 99% in the experiment on Plasmodium falciparum [1], 63% in the experiment on Plasmodium falciparum [2] and 11% with HepG2.

With `COc1cccc(C(=O)Nc2ccc(Oc3ccc(Cl)cc3)cc2)c1`, the Inhibition was 92% in the experiment with Plasmodium falciparum [1], 0% with Plasmodium falciparum [2] and 33% with HepG2.

For the compound `CN1CCC(C(=O)Nc2ccc(-c3cccc(-c4nc5cc(C(F)(F)F)ccc5[nH]4)c3)cc2)CC1`, the Inhibition is 100% with Plasmodium falciparum [1], 97% in the experiment on Plasmodium falciparum [2] and 28% in the experiment with HepG2.

On to `CCCN(CCC)CCCNc1ccc(C(=O)Nc2ccc(C(C)C)cc2)cc1[N+](=O)[O-]`, for which the values for the Inhibition in the experiment on Plasmodium falciparum [1], in the experiment with Plasmodium falciparum [2] and in the experiment with HepG2 were 98%, 38% and 17%, respectively.

For the compound `O=C(O)C(F)(F)F.O=S(=O)(NCCN1CCCC1)c1ccc(-c2ccc(CNCc3ccc(F)cc3)cc2)s1`, the Inhibition came to 100% with Plasmodium falciparum [1], 44% in the experiment with Plasmodium falciparum [2] and 42% with HepG2.

As for `COc1cccc(C(=O)NC(C=Cc2ccccc2)c2cc(Cl)c3cccnc3c2O)c1` (stereo not drawn), the Inhibition with Plasmodium falciparum [1] came to 95%; in the experiment on Plasmodium falciparum [2], 58%; with HepG2, 27%.

For the compound `COc1ccc2nc(N)nc(C)c2c1`, the Inhibition in the experiment with Plasmodium falciparum [1] amounted to 90%; with Plasmodium falciparum [2], 1%; in the experiment on HepG2 it was 5%.

Take `CC(C)NCc1ccc(-c2ccc(NS(=O)(=O)c3cccc4cccnc34)cc2)cc1.O=C(O)C(F)(F)F`: the Inhibition with Plasmodium falciparum [1] worked out at 90%; in the experiment on Plasmodium falciparum [2], 45%; in the experiment with HepG2, 27%.

`Cc1cc(=NN=Cc2ccccc2Cl)c2cccc(C)c2[nH]1`: the Inhibition with Plasmodium falciparum [1] is 97%; in the experiment with Plasmodium falciparum [2] it was 98%; in the experiment on HepG2, 10%.

In the case of `CC1(C)NC(N)=NC(=N)N1OCc1nc(N)nc(Nc2ccccc2)n1`, the Inhibition worked out at 98% in the experiment on Plasmodium falciparum [1], 0% with Plasmodium falciparum [2] and 3% with HepG2.

Take `COc1cccc(C(=O)Nc2ccc(Nc3nc(C)cc(N(C)C)n3)cc2)c1OC`: the Inhibition amounted to 90% in the experiment on Plasmodium falciparum [1], 9% with Plasmodium falciparum [2] and 0% in the experiment with HepG2.

On to `Cc1nc(C)c(-c2ccc(-c3ccc(F)cc3)cc2)c(O)c1Br`, for which the Inhibition was determined as 94% in the experiment on Plasmodium falciparum [1], 52% in the experiment on Plasmodium falciparum [2] and 12% with HepG2.

For `Fc1ccc2[nH]c(-c3ccc(-c4ccc(CN5CCCCC5)cc4)cc3)nc2c1.O=C(O)C(F)(F)F`, the Inhibition in the experiment with Plasmodium falciparum [1] is 98%; with Plasmodium falciparum [2], 100%; in the experiment with HepG2, 31%.

For `CC(C)c1cccc(OCC2CCN(c3ncc(C(=O)NC4CC4)cc3Cl)CC2)c1`, the Inhibition with Plasmodium falciparum [1] is 94%; in the experiment with Plasmodium falciparum [2], 95%; with HepG2 it was 9%.

As to `CCN(CC)CCCN(C(=O)c1cc2c(C)nn(-c3ccccc3)c2s1)c1nc(-c2ccc(OC)cc2)cs1.Cl`, the Inhibition in the experiment with Plasmodium falciparum [1] is on record as 89%; in the experiment on Plasmodium falciparum [2], 32%; in the experiment on HepG2, 12%.

For the compound `Cc1ccc(Nc2ccnc3ccc(C(F)(F)F)cc23)cc1O.O=C(O)C(F)(F)F`, the figures for the Inhibition in the experiment with Plasmodium falciparum [1], in the experiment on Plasmodium falciparum [2] and in the experiment on HepG2 were 100%, 69% and 23%, respectively.

Broadly, the Inhibition is how much of the control response was suppressed.
